Reference: PubChem BioAssay
Inconclusive results are not listed. Calls of active or inactive are those of the source.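 The calls were made as follows, unless noted: active = inhibition above 50%, about 3 SD of the validation set; inactive = the rest.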

Experiments:
[1] = rapamycin-like changes in RPL19A-GFP expression – cell-based, S. cerevisiae, multiplex flow cytometry, primary screen (AID 1862; in the data active = percent of DMSO control GFP below about 86%;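 also: lower values mimic rapamycin by blocking the RPL19A rise seen in DMSO cells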); conditions: S. cerevisiae RPL19A-GFP strain, flow cytometry fluorescence, 3 h; at 10 µM; stronger effect = lower value
[2] = TOR pathway GLN3 branch reporter MEP2-GFP changes – S. cerevisiae, multiplex flow cytometry, primary screen (AID 1867;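 active = GFP response, as percent of the DMSO control, above the screen-wide mean plus 3 SD, about 139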;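 also: median GFP channel fluorescence of barcode-gated MEP2-GFP cells measured by flow cytometry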); conditions: S. cerevisiae MEP2-GFP strain, 3 h, at 10 µM, stronger effect = higher value, 100% means same as DMSO wells
[3] = TOR pathway RTG branch CIT2 reporter changes – S. cerevisiae, GFP fusion, multiplex flow cytometry, primary screen (AID 1870;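 active = percent response above a set limit, the screen-wide mean plus 3 SD, cut at about 130% in these data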;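 also: barcoded CIT2-GFP strain pooled with four other GFP strains with rapamycin as positive control; median GFP fluorescence per well over plate mean of DMSO wells so 100% = DMSO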); conditions: S. cerevisiae CIT2-GFP expression, 3 h, at 10 µM, stronger effect = higher value
[4] = TOR pathway LAP4-GFP level changes – S. cerevisiae, multiplex flow cytometry, primary screen (AID 1873;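 active = GFP signal, as percent of the solvent control, above the screen mean plus 3 SD, about 149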); conditions: S. cerevisiae LAP4-GFP expression, 3 h, at 10 µM, stronger effect = higher value
[5] = yeast AGP1-GFP level changes, GLN3 branch – cell-based, multiplex flow cytometry, S. cerevisiae, primary screen (AID 1887;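 active = GFP signal above the screen-wide mean plus 3 SD, that is over about 124.5% of the solvent control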;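 also: AGP1-GFP fusion strain of S. cerevisiae within a five-strain barcoded multiplex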); conditions: 3 h, at 10 µM, stronger effect = higher value
[6] = reduced mouse 2C T cell binding to pMHC/ICAM-1 vesicles – MLPCN validation set, flow cytometry, LFA-1/ICAM-1 modulator project, pilot screen (AID 2523;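 active = response below a set limit, under 55% cells CD8-positive and vesicle-bound, and CD8 cells' 90th-percentile brightness under 279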;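 as to vesicle binding response: mean PE anti-B7-1 fluorescence of CD8+ cells relative to row control; 100% = QL9-loaded vesicles with DMSO vehicle in the same plate row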); conditions: 2C mouse CD8+ T cells, at 7 µM, stronger effect = lower value; double positive events: measured here: CD8+/vesicle+ event percentage
[7] = target: Integrin beta-1 (Homo sapiens) + Integrin alpha-4 (Homo sapiens) (UniProt P13612+P05556); assay: alpha4beta1 integrin LIBS antibody binding reduction – U937 cells, HUTS-21 mAb, flow cytometry, validation set, VLA-4 allosteric modulator project, pilot screen (AID 2674); conditions: HUTS-21 LIBS mAb binding, at 6.7 µM, stronger effect = higher value, binding induced by LDV ligand;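 also: antibody binding induced by the VLA-4 ligand LDV present at three times its Kd; 0% = LDV ligand with antibody and no compound and 100% = antibody without LDV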
[8] = calorie-restriction mimetic ROS inhibitors, yeast – validation compound set, pilot screen (AID 2706;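 active = superoxide response below 65% of plate, a cut near 3 SD across the whole screen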;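 also: yeast exposed to compound for one week at 30 degrees C before staining; 100% = mean of all compound wells on the same plate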); conditions: S. cerevisiae aging, superoxide DHE fluorescence; at 10 µM; stronger effect = lower value
[9] = target: Beta-adrenergic receptor kinase 1 (Homo sapiens) (UniProt P25098); assay: GRK2 binders displacing RNA aptamer, biochemical, validation, human GRK2, bead flow cytometry (AID 488806;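 active = aptamer binding inhibition above 30%, about 3 SD of noise from non-fluorescent compounds; inactive = inhibition at or below 30%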); conditions: bead-bound GRK2, FAM-aptamer displacement, at 10 µM, stronger effect = higher value
[10] = target: Beta-2 adrenergic receptor (Homo sapiens) (UniProt P07550); assay: agonist-induced loss of surface beta2AR – cell-based, FAP fluorogen, flow cytometry, validation set, pilot screen (AID 504459;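 active = percent response above 42, roughly 3 SD of non-fluorescent test compounds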;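 also: agonist-driven loss of surface beta2AR via internalization measured by FAP dye flow cytometry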); conditions: Am2.2-beta2AR cells, at 10 µM, stronger effect = higher value
[11] = target: AP-2 complex subunit beta (Homo sapiens) (UniProt P63010); assay: beta-arrestin/AP2 interaction blockers – biochemical, validation set, GST-AP2 beads, flow cytometry, pilot screen (AID 504541;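 active = inhibition above 54%, about 3 SD of non-fluorescent compounds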;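 also: AP2 carries R879A mutation and is captured from E. coli lysate; bead-bound FITC arrestin peptide fluorescence measuring arrestin peptide binding to AP2; 0% = DMSO wells and 100% = excess unlabeled arrestin peptide control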); conditions: FITC arrestin peptide, at 10 µM, stronger effect = higher value, AP2 beta2 appendage fragment, R879A mutant
[12] = cytosolic pH regulators acting via V-ATPase – S. cerevisiae, pHLuorin, HTS validation (AID 504600; in the data active = response above about 15%;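 also: plate controls were DMSO for no effect and reference compound for full effect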); conditions: V-ATPase proton transport, at 10 µM, stronger effect = higher value
[13] = tested on: anti-desmoglein-3 scFv antibody binding to human DSG3; assay: blockers of pathogenic pemphigus antibody–desmoglein-3 binding – biochemical, validation compound set, bead-based, flow cytometry, pilot screen (AID 588368;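 active = binding below the plate cutoff, the plate median minus 3 SD, with a reading above zero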;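 also: signal is the median channel fluorescence of bead-bound GFP antibody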); conditions: Protein G beads, DSG3-Fc, scFv-GFP binding, at 10 µM, stronger effect = lower value
[14] = Nile Red efflux blockade in pump-expressing yeast – validation compound set, multiplex, phenotypic, pilot screen (AID 588506;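 active = efflux inhibition above 0.42, the validation set average plus 4 SD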;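 also: Nile Red retained in cells so higher fluorescence means more efflux inhibition; 0 = negative control wells and 1 = enniatin B 25 µM full block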); conditions: S. cerevisiae pump-expressing triplex, Nile Red efflux flow cytometry; at 10 µM; stronger effect = higher value; the pumps come from Candida albicans
[15] = target: ATP-binding cassette sub-family B member 6 (Homo sapiens) (UniProt Q9NP58); assay: blockers of ABCB6-driven porphyrin uptake – K562-ABCB6 cells, flow cytometry, validation set, pilot screen (AID 588550;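 active = inhibition above the screen-wide mean plus 3 SD, about 51%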;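 also: 0% = DMSO wells and 100% = benzethonium chloride 70 µM positive control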); conditions: K562-ABCB6 porphyrin accumulation, 1 h, at 10 µM, stronger effect = higher value
[16] = AML differentiation inducers, ER-HoxA9 marrow cells – cell-based, GFP/MAC1 double positive, flow cytometry, validation set, primary screen (AID 588685;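 active = differentiation response of at least 50%, scaled between solvent and reference control, from cells with both markers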;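 also: compound exposure lasts four days before antibody staining and flow analysis; 0% = DMSO wells and 100% = 5 µM fulvestrant positive control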); conditions: stronger effect = higher value, normalized: vehicle 0, fulvestrant 100

Chain of Beta-2 adrenergic receptor (Homo sapiens) (P07550 whole entry, looked up): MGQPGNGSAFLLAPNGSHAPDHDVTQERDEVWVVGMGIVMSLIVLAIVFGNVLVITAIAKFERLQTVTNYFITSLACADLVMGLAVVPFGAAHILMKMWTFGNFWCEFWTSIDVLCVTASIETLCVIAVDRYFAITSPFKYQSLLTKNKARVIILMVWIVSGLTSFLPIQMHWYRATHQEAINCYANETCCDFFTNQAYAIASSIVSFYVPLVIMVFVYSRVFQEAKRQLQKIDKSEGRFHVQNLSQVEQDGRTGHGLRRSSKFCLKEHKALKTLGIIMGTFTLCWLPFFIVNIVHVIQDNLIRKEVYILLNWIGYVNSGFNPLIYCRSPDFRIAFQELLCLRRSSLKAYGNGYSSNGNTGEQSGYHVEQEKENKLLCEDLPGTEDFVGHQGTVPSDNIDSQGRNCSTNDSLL
Chain of ATP-binding cassette sub-family B member 6 (Homo sapiens) (Q9NP58 whole entry, looked up): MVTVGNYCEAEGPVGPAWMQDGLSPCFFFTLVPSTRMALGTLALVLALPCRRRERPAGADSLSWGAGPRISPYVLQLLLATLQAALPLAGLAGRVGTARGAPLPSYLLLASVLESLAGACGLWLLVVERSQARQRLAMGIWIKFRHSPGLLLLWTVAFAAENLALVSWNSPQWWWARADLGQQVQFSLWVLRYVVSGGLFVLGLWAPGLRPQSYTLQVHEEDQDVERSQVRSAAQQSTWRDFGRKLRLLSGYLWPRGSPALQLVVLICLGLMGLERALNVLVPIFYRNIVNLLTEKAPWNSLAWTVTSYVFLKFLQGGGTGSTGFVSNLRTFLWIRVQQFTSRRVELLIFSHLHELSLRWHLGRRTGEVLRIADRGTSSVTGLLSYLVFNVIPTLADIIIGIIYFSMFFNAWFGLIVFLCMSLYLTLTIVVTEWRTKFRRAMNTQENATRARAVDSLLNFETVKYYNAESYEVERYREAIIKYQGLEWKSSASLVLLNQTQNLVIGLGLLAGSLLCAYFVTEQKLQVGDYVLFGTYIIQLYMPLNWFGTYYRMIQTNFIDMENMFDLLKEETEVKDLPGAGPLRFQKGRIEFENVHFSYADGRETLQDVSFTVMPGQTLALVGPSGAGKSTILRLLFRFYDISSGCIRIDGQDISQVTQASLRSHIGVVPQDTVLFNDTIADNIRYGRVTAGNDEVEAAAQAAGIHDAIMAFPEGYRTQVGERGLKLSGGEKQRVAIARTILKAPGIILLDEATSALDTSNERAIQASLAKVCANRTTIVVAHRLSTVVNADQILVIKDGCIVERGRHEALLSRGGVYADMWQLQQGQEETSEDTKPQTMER
Chain of Beta-adrenergic receptor kinase 1 (Homo sapiens) (P25098 whole entry, looked up): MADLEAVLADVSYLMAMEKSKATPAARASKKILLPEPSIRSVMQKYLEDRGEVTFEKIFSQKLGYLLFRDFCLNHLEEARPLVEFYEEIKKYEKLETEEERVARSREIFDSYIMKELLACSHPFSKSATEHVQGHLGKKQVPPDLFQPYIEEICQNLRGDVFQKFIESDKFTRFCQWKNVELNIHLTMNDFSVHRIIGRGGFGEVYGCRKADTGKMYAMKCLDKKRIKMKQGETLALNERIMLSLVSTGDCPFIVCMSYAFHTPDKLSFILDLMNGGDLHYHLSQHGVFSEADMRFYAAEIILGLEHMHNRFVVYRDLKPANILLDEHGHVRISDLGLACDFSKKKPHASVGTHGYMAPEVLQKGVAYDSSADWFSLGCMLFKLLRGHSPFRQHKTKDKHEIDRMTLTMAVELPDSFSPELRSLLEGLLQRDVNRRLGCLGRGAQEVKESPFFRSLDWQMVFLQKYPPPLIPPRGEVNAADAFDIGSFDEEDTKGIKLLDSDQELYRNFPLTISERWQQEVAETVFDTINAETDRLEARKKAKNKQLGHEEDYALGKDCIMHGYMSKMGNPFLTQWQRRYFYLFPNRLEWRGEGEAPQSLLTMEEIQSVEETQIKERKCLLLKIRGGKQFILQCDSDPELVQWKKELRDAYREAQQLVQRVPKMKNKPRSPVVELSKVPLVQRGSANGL
Chain of Integrin beta-1 (Homo sapiens) + Integrin alpha-4 (Homo sapiens) (P05556 whole entry, looked up): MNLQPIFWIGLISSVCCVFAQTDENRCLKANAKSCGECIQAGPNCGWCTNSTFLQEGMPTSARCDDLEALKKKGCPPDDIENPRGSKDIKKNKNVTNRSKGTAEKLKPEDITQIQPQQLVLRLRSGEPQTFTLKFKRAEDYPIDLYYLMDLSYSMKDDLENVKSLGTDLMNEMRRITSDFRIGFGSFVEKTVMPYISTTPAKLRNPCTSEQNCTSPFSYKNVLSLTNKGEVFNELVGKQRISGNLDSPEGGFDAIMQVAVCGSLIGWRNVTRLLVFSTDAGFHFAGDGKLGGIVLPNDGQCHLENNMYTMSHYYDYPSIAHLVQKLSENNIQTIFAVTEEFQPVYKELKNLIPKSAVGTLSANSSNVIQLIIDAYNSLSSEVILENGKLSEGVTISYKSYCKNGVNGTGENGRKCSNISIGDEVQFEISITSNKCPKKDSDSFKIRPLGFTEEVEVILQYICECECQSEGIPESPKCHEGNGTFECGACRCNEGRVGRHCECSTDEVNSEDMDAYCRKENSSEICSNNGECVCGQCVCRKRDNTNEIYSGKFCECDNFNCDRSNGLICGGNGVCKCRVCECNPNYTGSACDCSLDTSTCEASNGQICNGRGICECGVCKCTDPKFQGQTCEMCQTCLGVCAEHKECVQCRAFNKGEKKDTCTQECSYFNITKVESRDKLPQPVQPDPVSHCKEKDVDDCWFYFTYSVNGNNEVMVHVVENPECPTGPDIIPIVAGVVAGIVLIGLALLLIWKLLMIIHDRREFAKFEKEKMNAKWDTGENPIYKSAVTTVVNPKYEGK
Chain of Integrin beta-1 (Homo sapiens) + Integrin alpha-4 (Homo sapiens) (P13612 whole entry, looked up): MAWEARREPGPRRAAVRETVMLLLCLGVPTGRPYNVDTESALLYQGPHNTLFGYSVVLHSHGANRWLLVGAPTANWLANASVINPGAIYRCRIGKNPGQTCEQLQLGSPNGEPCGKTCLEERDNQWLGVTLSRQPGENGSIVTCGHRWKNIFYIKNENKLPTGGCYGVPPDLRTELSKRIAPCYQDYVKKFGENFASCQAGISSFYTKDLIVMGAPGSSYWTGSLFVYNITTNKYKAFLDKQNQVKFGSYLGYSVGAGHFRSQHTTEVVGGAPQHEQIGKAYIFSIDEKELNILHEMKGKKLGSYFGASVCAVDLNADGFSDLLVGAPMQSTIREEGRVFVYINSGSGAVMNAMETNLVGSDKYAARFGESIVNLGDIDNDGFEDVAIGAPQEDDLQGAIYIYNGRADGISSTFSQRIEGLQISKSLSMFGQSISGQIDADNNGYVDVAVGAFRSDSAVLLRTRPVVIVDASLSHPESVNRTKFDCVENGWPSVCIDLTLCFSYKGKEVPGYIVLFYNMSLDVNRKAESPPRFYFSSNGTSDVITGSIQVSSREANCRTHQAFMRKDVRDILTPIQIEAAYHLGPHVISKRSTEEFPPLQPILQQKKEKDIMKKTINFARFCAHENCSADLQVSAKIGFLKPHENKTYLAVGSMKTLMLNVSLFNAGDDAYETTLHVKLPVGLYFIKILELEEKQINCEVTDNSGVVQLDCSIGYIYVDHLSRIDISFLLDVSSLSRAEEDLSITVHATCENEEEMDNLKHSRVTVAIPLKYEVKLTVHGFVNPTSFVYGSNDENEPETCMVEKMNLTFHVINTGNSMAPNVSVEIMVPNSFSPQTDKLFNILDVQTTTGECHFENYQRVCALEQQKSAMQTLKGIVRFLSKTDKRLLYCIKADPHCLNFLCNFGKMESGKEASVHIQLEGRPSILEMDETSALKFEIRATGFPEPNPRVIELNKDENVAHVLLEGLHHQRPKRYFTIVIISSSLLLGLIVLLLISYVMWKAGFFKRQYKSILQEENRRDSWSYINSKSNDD
Chain of AP-2 complex subunit beta (Homo sapiens) (P63010 whole entry, looked up, the tested form may be a part, one chain of several): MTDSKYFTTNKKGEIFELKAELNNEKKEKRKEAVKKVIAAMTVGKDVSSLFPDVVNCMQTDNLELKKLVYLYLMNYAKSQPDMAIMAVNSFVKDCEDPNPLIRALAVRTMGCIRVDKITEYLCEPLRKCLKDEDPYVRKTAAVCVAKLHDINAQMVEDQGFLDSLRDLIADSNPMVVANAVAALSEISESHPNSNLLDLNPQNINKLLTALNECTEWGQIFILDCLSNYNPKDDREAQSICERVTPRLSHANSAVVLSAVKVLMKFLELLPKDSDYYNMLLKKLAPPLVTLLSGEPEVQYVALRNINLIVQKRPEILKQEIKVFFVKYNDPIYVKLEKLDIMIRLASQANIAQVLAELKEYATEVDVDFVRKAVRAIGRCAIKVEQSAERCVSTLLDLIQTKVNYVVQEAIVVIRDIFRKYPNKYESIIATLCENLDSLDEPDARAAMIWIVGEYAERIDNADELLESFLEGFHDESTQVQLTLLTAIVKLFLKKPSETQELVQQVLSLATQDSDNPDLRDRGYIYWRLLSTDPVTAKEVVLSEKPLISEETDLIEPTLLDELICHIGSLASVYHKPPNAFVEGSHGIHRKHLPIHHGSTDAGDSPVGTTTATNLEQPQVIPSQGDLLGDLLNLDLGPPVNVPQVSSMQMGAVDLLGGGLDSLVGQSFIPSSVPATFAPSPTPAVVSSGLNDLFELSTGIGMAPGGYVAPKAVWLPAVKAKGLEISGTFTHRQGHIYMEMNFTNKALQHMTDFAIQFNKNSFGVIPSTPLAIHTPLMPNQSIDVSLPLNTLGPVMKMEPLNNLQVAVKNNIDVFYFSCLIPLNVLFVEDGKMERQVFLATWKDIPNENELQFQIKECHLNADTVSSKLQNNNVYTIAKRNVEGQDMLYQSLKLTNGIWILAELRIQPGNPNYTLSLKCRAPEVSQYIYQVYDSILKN

Structure (SMILES) | percent of DMSO control GFP [1] | GFP response vs DMSO [2] | percent response of DMSO control [3] | GFP response vs DMSO [4] | GFP response, % of DMSO [5] | double positive events [6] [%] | vesicle binding response [6] | inhibition [7] | superoxide response (% of plate) [8] | aptamer binding inhibition [9] | response [10] | inhibition [11] | response [12] | binding (% of control) [13] | efflux inhibition (fraction of control) [14] | inhibition [15] | differentiation response [16]
O=C1CC(c2ccc(O)cc2)Oc2cc(O)cc(O)c21 (stereo not drawn) | 107% (inactive) | 99.3% (inactive) | 107% (inactive) | 104% (inactive) | 110% (inactive) | 61.7 | 238% (inactive) | -31.6% (inactive) | 91.7% (inactive) | 1% (inactive) | -11.3% (inactive) | -6.71% (inactive) | 4.67% (inactive) | 94.3% (inactive) | -0.26 (inactive) | 9% (inactive) | 1.22% (inactive)
Cc1cc(O)c(C(C)C)cc1C1(c2cc(C(C)C)c(O)cc2C)OC(=O)c2ccccc21 | 104% (inactive) | 107% (inactive) | 104% (inactive) | 120% (inactive) | 108% (inactive) | 61.7 | 219% (inactive) | 43.2% (inactive) | 88.7% (inactive) | -2% (inactive) | 3.1% (inactive) | 62.6% (active) | -4.85% (inactive) | 101% (inactive) | -0.09 (inactive) | 5% (inactive) | 15.7% (inactive)
COc1ccc(C(=O)Nc2cccc3cccnc23)cc1OC | 102% (inactive) | 105% (inactive) | 105% (inactive) | 119% (inactive) | 96.3% (inactive) | 49.8 | 156% (inactive) | -18.5% (inactive) | 103% (inactive) | -4% (inactive) | 10.2% (inactive) | -6.27% (inactive) | -0.52% (inactive) | 103% (inactive) | -0.33 (inactive) | 0% (inactive) | -17.7% (inactive)
C[C@@H]1C[C@H]2[C@@H]3C[C@H](F)C4=CC(=O)C=C[C@]4(C)[C@@]3(F)[C@@H](O)C[C@]2(C)[C@@]1(O)C(=O)COC(=O)C(C)(C)C | 101% (inactive) | 105% (inactive) | 99.3% (inactive) | 98.7% (inactive) | 99.2% (inactive) | 58.5 | 142% (inactive) | 6.85% (inactive) | 104% (inactive) | 3% (inactive) | -5.56% (inactive) | 19.2% (inactive) | 0.5% (inactive) | 100% (inactive) | 0.14 (inactive) | 4% (inactive) | -4.16% (inactive)
Nc1nc2c(nc(SCc3ccccc3Br)n2C2OC(CO)C(O)C2O)c(=O)[nH]1 (stereo not drawn) | 102% (inactive) | 97.4% (inactive) | 101% (inactive) | 108% (inactive) | 101% (inactive) | 62.7 | 50.1% (inactive) | -1.79% (inactive) | 94.9% (inactive) | 0% (inactive) | 17.9% (inactive) | 26.3% (inactive) | -4.55% (inactive) | 90.9% (inactive) | 0.12 (inactive) | 1% (inactive) | -23.2% (inactive)
CCc1cc2c(=O)c(-c3ccc4c(c3)OCCO4)coc2c(CN2CCCCC2C)c1O (stereo not drawn) | 103% (inactive) | 98.6% (inactive) | 91.8% (inactive) | 103% (inactive) | 109% (inactive) | 63.4 | 177% (inactive) | 14.2% (inactive) | 65.8% (inactive) | 2% (inactive) | -18.8% (inactive) | 9.88% (inactive) | 3.99% (inactive) | 112% (inactive) | -0.04 (inactive) | -2% (inactive) | 15.7% (inactive)
Nc1cnn(C2OC(CO)C(O)C2O)c(=O)n1 (stereo not drawn) | 102% (inactive) | 108% (inactive) | 100% (inactive) | 102% (inactive) | 99.4% (inactive) | 63.4 | 463% (inactive) | -13.9% (inactive) | 99.1% (inactive) | 3% (inactive) | -1.33% (inactive) | 1.7% (inactive) | 0.15% (inactive) | 97.7% (inactive) | 0.11 (inactive) | 0% (inactive) | -8.55% (inactive)
COc1c2ccoc2nc2c(OC)cccc12 | 105% (inactive) | 101% (inactive) | 95.8% (inactive) | 102% (inactive) | 105% (inactive) | 64.2 | 5040% (inactive) | 21.4% (inactive) | 82.1% (inactive) | 5% (inactive) | -6.43% (inactive) | -5.75% (inactive) | 0.27% (inactive) | 97.2% (inactive) | -0.13 (inactive) | 6% (inactive) | -15.2% (inactive)
COC(=O)[C@@H](N)CS | 102% (inactive) | 102% (inactive) | 98.2% (inactive) | 95.1% (inactive) | 103% (inactive) | 60.5 | 61.8% (inactive) | -3.18% (inactive) | 101% (inactive) | 8% (inactive) | 15.2% (inactive) | -20.1% (inactive) | 0.91% (inactive) | 95.6% (inactive) | 0.2 (inactive) | 4% (inactive) | -3.4% (inactive)
